# Screening data: PubChem, National Center for Advancing Translational Sciences (NCATS)
# A selection: hits, their analogues and other compounds. The true share with any hit is near 7.5%.
# NPC1 prom act – activates the NPC1 promoter. Huh7 NPC1 promoter luciferase reporter, 24 h. actives 2.4% (n = 320,000). Potency, µM (series often up to 9.22 µM), for inactives: at the top dose activation, usual class: activators; note: % of control where 0% means no effect; nearly all actives have a fitted effect of over 60% in size
#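 In 1536-well qHTS, Huh7 cells harboring an NPC1 promoter–luciferase construct received compound for 24 h; activation was quantified by luminescence following luciferase reagent addition.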
# FLuc modulator – counter-screen for miR-21 project: firefly luciferase inhibitors or activators. Potency, µM (series often up to 57.5 µM), for inactives: at the top dose activity change, negative = inhibition, hits mostly inhibitors. purified FLuc, Km substrates, luminescence inhibition. AID 588342. actives 6.9% (n = 360,000). P08659;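 note: plate controls were vehicle for no effect and reference inhibitor for full effect; nearly all actives have a fitted effect of over 55% in size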
# Target sequence (P08659 whole entry, looked up): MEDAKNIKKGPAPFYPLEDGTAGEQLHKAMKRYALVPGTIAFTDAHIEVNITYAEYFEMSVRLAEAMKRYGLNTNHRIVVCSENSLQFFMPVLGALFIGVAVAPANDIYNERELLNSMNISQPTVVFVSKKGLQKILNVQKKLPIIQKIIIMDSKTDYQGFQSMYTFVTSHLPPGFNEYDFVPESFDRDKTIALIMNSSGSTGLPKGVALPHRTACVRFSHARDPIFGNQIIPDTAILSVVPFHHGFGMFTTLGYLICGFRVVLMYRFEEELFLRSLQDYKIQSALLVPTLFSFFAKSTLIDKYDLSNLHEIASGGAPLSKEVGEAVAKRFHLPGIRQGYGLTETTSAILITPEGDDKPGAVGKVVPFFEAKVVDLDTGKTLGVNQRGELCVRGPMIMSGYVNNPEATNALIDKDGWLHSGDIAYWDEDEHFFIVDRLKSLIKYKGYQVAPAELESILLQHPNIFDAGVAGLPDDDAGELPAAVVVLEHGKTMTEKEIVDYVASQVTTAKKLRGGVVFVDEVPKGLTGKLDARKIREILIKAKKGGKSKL
#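 Biochemical qHTS of compounds, final roughly 60 µM downward over six points, against 10 nM purified firefly luciferase using Km concentrations of substrates (10 uM D-luciferin, 10 uM ATP) in Tris acetate pH 7.5 buffer; luminescence output.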
# KinaseGlo FLuc – Kinase-Glo luciferase inhibition (counter-screen); Potency, µM (titrated, usually from 38.3 µM), for the others: at the top dose activity change, negative = inhibition, actives largely listed as inhibitors; AID 1379; actives 0.28% (n = 200,000); Q27757; Kinase-Glo luciferase, ATP luminescence, 8 min; note: % is set by controls: 0 for no effect and ±100 for the full control effect; nearly all actives have a fitted effect of over 60% in size
#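 Recombinant Kinase-Glo luciferase, 10 uM ATP (linear range), luciferin; imidazole pH 7.2 / KCl / MgCl2 / Tween / BSA buffer; 8 min RT; luminescence.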
# SMN2 splice up – enhancers of SMN2 splice variant expression; Potency, µM (top dose mostly 46.1 µM), for inactives: top-dose activity change, positive = activation, hits mostly activators; HEK293 SMN2-luciferase splicing reporter, luminescence, 30-36 h; AID 1458; actives 2.8% (n = 210,000); note: % of control where 0% means no effect; nearly all actives have a fitted effect of over 55% in size
#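 HEK293 cells carry an SMN2 minigene-luciferase reporter in which exon 7 inclusion puts luciferase in frame. Cells were seeded at 2000 cells/well, attached for 10-12 hours, then exposed to compounds for 30-36 hours at 37C before ONE-Glo luminescence.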
# ELG1 genotoxic – induces genotoxicity in HEK293T cells with luciferase-tagged ELG1; HEK293T ELG1-luciferase reporter, luminescence, 16 h; actives 1.3% (n = 330,000); Potency, µM (doses to about 46 µM), for the others: at the top dose activity change, positive = activation, actives largely listed as activators; note: % of control where 0% means no effect; nearly all actives have a fitted effect of over 60% in size
#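 HEK293T cells expressing luciferase-tagged ELG1 were exposed to compound or DMSO vehicle for 16 hr at 37 °C and 5% CO2. Luciferase activity was then measured with ONE-Glo after 30 min at room temperature.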
# Rab9 prom act – activators of Rab9 promoter | Huh7 Rab9 promoter-luciferase reporter, luminescence, 24 h | AID 485297 | Potency, µM (series often up to 9.22 µM), for inactives: top-dose activation, negative = inhibition, hits mostly activators | actives 2.8% (n = 320,000); note: % of control where 0% means no effect; nearly all actives have a fitted effect of over 60% in size
#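 Using Huh7 cells stably transfected with Rab9 promoter–luciferase, compounds were incubated 24 h at 37 °C, 5% CO2; luciferase luminescence was read 10 min after reagent addition.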
# * hit, by the source's call; u = inconclusive; x = no result shown; [ ] = another dose, or the depositor's remark. Calls come from the whole dose curve; as a rule, active = well fitted curve in the direction sought with a large enough effect; inconclusive = small, poorly fitted or top-dose-only effect, or another doubt; inactive = no such curve, though single readings can be large; an effect the other way counts as inactive or inconclusive. Potency is the fitted concentration of half-maximal effect.
SMILES,NPC1 prom act,FLuc modulator,KinaseGlo FLuc,SMN2 splice up,ELG1 genotoxic,Rab9 prom act
S=C(NCC1CCCCC1)Nc1ccc(Oc2ccccc2)cc1,0%,1%,2%,-42%,-2%,-5%
Cc1cc(C(=O)C(C)Cl)c(C)n1Cc1ccco1 (stereo not given),-2%,-1%,1%,-11%,-3%,5%
O=C(Nc1ccccc1N1CCCC1)c1cc2ccccc2o1,u,7.6µM*,-18%,22µM*,1%,29%
CC(C)c1ccc(/C=C/C(=O)N2CCOCC2)cc1,3.2µM*,9.5µM*,x,x,u,2.5µM*
CCOC(=O)c1[nH]c(C)c(C(=O)/C=C/c2ccc(C(=O)O)cc2)c1C,6%,13µM*,x,x,22%,-3%
Cn1c(=O)n(C)c2cc(/C=C3/SC(=O)N(CC(=O)N4CCOCC4)C3=O)ccc21,-1%,-23%,-1%,7%,u,-4%
O=C(NCc1ccco1)c1ccc2c(c1)C(=O)c1ccccc1-2,4%,u,0%,-7%,15µM*,16%
CCOC(=O)c1c(C)[nH]c(C)c1C(=O)CSc1nnc(-c2ccco2)n1Cc1ccccc1,9%,-1%,0%,35µM*,-30%,-2%
O=C(CSc1ncccc1-c1nc2ccccc2[nH]1)N1CCc2ccccc21,u,7.6µM*,-13%,-38%,u,2.8µM*
O=C(OC1CCOC1=O)c1cc(-c2ccc(Br)cc2)nc2ccccc12 (stereo not given),-2%,19µM*,2%,8%,-1%,1%
COc1cccc(NC(=O)N2CCC(CN3CCOCC3)CC2)c1,x,-2%,x,x,x,x
Brc1ccc(C2=NC(Cc3ccccc3)CO2)cc1 (stereo not given),u,6.7µM*,3%,7.1µM*,u,u
NC(=O)c1ccc(NC(=O)C2CCN(S(=O)(=O)Cc3ccccc3)CC2)cc1,x,-1%,x,x,x,x
O=C(Nc1nc2ccc(Cl)cc2s1)c1ccc(Br)o1,3.5µM*,2.4µM*,-5%,11µM*,u,1.1µM*
O=C(COc1ccc(Cl)cc1)Nc1cccc(S(=O)(=O)NC2=NCCCCC2)c1,3%,15µM*,x,x,16%,-6%
CC(C)(C)NS(=O)(=O)c1ccc(C(=O)Nc2ccc3c(c2)OCO3)cc1,7%,u,x,x,16%,5%
O=C(NC(=S)Nc1ccccc1Br)c1ccc2c(c1)OCO2,u,9.5µM*,x,x,u,11%
CC(C)(C)c1ccc(S(=O)(=O)c2cnc(SCC(=O)Nc3ccc4c(c3)OCCO4)[nH]c2=O)cc1,x,11µM*,x,5%,x,x
COCc1c(C(=O)N2CCN(Cc3nc4ccccc4s3)CC2)oc2ccccc12,2%,u,x,x,1%,7%
C=CCn1c(C)c(C(C)=O)c(N2CCN(C(c3ccccc3)c3ccccc3)CC2)nc1=S,-18%,-9%,1%,-49%,-14%,-2%
CCCCCc1ccc(-c2cn(Cc3ccc(C)cc3)nn2)cc1,u,u,x,x,-6%,3.5µM*
CSc1ccc(/C=N/Nc2ccc(Cl)c(C(=O)O)c2)cc1,0.1µM*,0.54µM*,2%,1.8µM*,u,u
Cn1cccc1C(=O)NNC(=O)COc1ccccc1Cl,17%,15µM*,x,x,13%,25%
Cc1nc2ccc(NC(=O)c3ccc(Cl)nc3)cc2s1,14%,u,x,x,1%,21%
Cc1ccc(/C=C(\C#N)C(=O)Nc2ccc(Br)cc2)o1,x,3%,x,3.2µM*,x,x
O=C(O)C1CC(=O)N(CCC23CC4CC(CC(C4)C2)C3)C(=Nc2ccccc2)S1 (stereo not given),x,x,2%,x,x,x
O=C(OCc1nnc(-c2ccccc2)o1)c1cc(=O)c2ccccc2o1,3%,u,7%,6%,8%,5%
